From the supplement of paper PMC10981050
Several values for one entry are separate records, joined by “and”; a condition that tells them apart may be missing. Equal values may be shown once. Where a name gives a salt, the structure may show the parent alone.

How the values were obtained:
Test in all cases: cell viability relative to vehicle control; higher = less cytotoxic
Conditions in all cases: 10 µM
K562 = test system: K562
Method in brief: (§1)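 CRISPR-edited mutant clones and isogenic wild-type clones from four leukaemia lines were screened against Selleck bioactive, kinase and epigenetic probe libraries, with identity-inconsistent compounds excluded. Each compound was acoustically dispensed at a single 10 µM dose into 384-well plates holding 2000 cells in 50 µL medium per well. After 48 h the supernatant was removed and CellTiter-Glo luminescence was read. Viability was expressed as percent of the on-plate vehicle control and analysed in Genedata Screener.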

MARIMO = test system: MARIMO
Method in brief: as §1

MOLM14 = test system: MOLM14
Method in brief: as §1

OCI-AML2 = test system: OCI-AML2
Method in brief: as §1

| SMILES | cell viability (K562; SRSF2 genotype: SRSF2 P95H/wt) | cell viability (K562; SRSF2 genotype: SRSF2 wt/wt) [%] | cell viability (MARIMO; SRSF2 genotype: SRSF2 P95H/wt) [%] | cell viability (MARIMO; SRSF2 genotype: SRSF2 wt/wt) [%] | cell viability (MOLM14; SRSF2 genotype: SRSF2 P95H/wt) [%] | cell viability (MOLM14; SRSF2 genotype: SRSF2 wt/wt) [%] | cell viability (OCI-AML2; SRSF2 genotype: P95H/wt) [%] | cell viability (OCI-AML2; SRSF2 genotype: wt/wt) [%] |
| --- | --- | --- | --- | --- | --- | --- | --- | --- |
| CCN(CC)CC(=O)Oc1ccc(NC(C)=O)cc1 [Propacetamol hydrochloride] | 90.2% and 83.3% | 86.5 | 94.2 | 90.2 | 93.6 | 94.7 | 86.4 | 96.7 |
| CC12CCC(CC1)C(C)(C)O2 [Eucalyptol] | 104% and 102% | 104 | 101 | 101 | 104 | 101 | 102 | 103 |
| Nc1nc(-c2ccco2)c2cnn(Cc3ccccc3F)c2n1 [A2AR antagonist 1] | 76% and 77.7% | 72.9 | 73.4 | 70.2 | 88.9 | 98.6 | 91.6 | 88.5 |
| Oc1nc(-c2ccc(C(F)(F)F)cc2)nc2c1CSCC2 | 105% and 99.2% | 105 | 104 | 105 | 94 | 95.5 | 94.6 | 96.7 |
| Cc1[nH]c(/C=C2\C(=O)Nc3ccc(F)cc32)c(C)c1C(=O)NCCN1CCCC1 [Toceranib phosphate] | 97.4% and 103% | 94.5 | 64 | 53.4 | 5.66 | 7.09 | 11.6 | 19.6 |
| CCCCCCCCCCCCc1ccc(S(=O)(=O)Nc2nncs2)cc1 | 107% and 104% | 102 | 105 | 109 | 105 | 106 | 98.7 | 111 |
| Cc1cc(C)cc(NC(=O)Cc2ccc(OC(C)(C)C(=O)O)cc2)c1 [Efaproxiral sodium] | 102% and 99.1% | 99.9 | 109 | 119 | 110 | 103 | 106 | 116 |
| CCCOc1ccc(CCc2nc3cc(-c4c(C)noc4C)ccc3n2CCN2CCOCC2)cc1 | 81.1% and 91% | 84.9 | 80.3 | 76.7 | 60.3 | 65 | 59.1 | 73.5 |
| O=C1OC(C(O)CO)C([O-])=C1O.[Na+] (centres undefined) [Sodium erythorbate] | 104% and 106% | 114 | 106 | 107 | 102 | 110 | 114 | 119 |
| CCOc1cc(CC(=O)N[C@@H](CC(C)C)c2ccccc2N2CCCCC2)ccc1C(=O)O [Repaglinide] | 105% and 100% | 97.6 | 103 | 101 | 102 | 101 | 108 | 116 |
| CC(C(=O)O)c1ccc(C(=O)c2cccs2)cc1 (centres undefined) [Suprofen (Profenal)] | 107% and 103% | 93.2 | 94.7 | 110 | 98.9 | 99.9 | 88.8 | 94.2 |
| Nc1nc(N)nc(-c2cc(Cl)ccc2Cl)n1 [Irsogladine] | 95.2% and 105% | 97.1 | 102 | 113 | 101 | 103 | 108 | 101 |
| NC12CC3CC(CC(C3)C1)C2 [Amantadine hydrochloride (Symmetrel)] | 99.7% and 116% | 107 | 107 | 103 | 106 | 112 | 111 | 100 |
| CC[C@@H]1/C=C(\C)C[C@H](C)C[C@H](OC)[C@H]2O[C@@](O)(C(=O)C(=O)N3CCCC[C@H]3C(=O)O[C@H](/C(C)=C/[C@@H]3CC[C@@H](O)[C@H](OC)C3)[C@H](C)[C@@H](O)CC1=O)[C@H](C)C[C@@H]2OC [Ascomycin (FK520)] | 75.8% and 83% | 83.6 | 86.6 | 96.8 | 89.1 | 89.1 | 95.8 | 93.5 |
| CC1(C)S[C@@H]2[C@H](NC(=O)[C@H](N)c3ccccc3)C(=O)N2[C@H]1C(=O)OCOC(=O)[C@@H]1N2C(=O)C[C@H]2S(=O)(=O)C1(C)C [Sultamicillin] | 100% and 98.8% | 106 | 93.1 | 101 | 97.2 | 102 | 103 | 116 |
| CC1(C)CC[C@]2(C(=O)O[C@@H]3O[C@H](CO)[C@@H](O)[C@H](O)[C@H]3O)CC[C@]3(C)C(=CC[C@@H]4[C@@]5(C)CC[C@H](O[C@@H]6O[C@H](C(=O)O)[C@@H](O)[C@H](O)[C@H]6O[C@@H]6O[C@H](CO)[C@@H](O)[C@H](O)[C@H]6O)C(C)(C)[C@@H]5CC[C@]43C)[C@@H]2C1 [Ginsenoside Ro] | 101% and 95.6% | 95.9 | 102 | 110 | 100 | 98.5 | 97.8 | 109 |
| COc1cc(-c2coc3cc4c(c(OC)c3c2=O)OCO4)cc(OC)c1OC [Irisflorentin] | 93.9% and 96.7% | 93.6 | 89.8 | 96.8 | 96.8 | 97.9 | 81.6 | 90.9 |
| N#Cc1cccc(-c2c[nH]c3ncnc(N4CCOCC4)c23)c1 | 102% and 106% | 102 | 81.9 | 92.8 | 96.8 | 103 | 109 | 106 |
| COc1ccc(-c2coc3cc(O)cc(O)c3c2=O)cc1 [Biochanin A (4-Methylgenistein)] | 97.6% and 85.7% | 85.2 | 79.3 | 90 | 96.5 | 91.3 | 82.5 | 79.5 |

| SMILES | cell viability (K562; SRSF2 genotype: SRSF2 P95H/wt) | cell viability (K562; SRSF2 genotype: SRSF2 wt/wt) [%] | cell viability (MARIMO; SRSF2 genotype: SRSF2 P95H/wt) [%] | cell viability (MARIMO; SRSF2 genotype: SRSF2 wt/wt) [%] | cell viability (MOLM14; SRSF2 genotype: SRSF2 P95H/wt) [%] | cell viability (MOLM14; SRSF2 genotype: SRSF2 wt/wt) [%] | cell viability (OCI-AML2; SRSF2 genotype: P95H/wt) [%] | cell viability (OCI-AML2; SRSF2 genotype: wt/wt) [%] |
| --- | --- | --- | --- | --- | --- | --- | --- | --- |
| Clc1ccc2nsnc2c1NC1=NCCN1 [Tizanidine HCl] | 104% and 101% | 104 | 94.3 | 107 | 103 | 99.6 | 101 | 106 |
| O=c1cc(-c2cccc3c2Sc2ccccc2S3)oc(N2CCOCC2)c1 | 98.7% and 93.1% | 91.2 | 105 | 103 | 93.6 | 95.5 | 85.7 | 88.8 |
| Cc1ccc2nc(NC(=O)CSc3nc4c(c(=O)n3-c3ccccc3)SCC4)sc2c1 | 91.8% and 99.4% | 89.8 | 94 | 98.9 | 98.9 | 93.3 | 94.2 | 104 |
| Cn1cc(C(=O)[C@@H]2CCc3[nH]cnc3C2)c2ccccc21 [Ramosetron Hydrochloride] | 92.3% and 92.8% | 81.9 | 91.2 | 94.8 | 96.2 | 94.1 | 92.2 | 89.9 |
| CCNC(=O)c1noc(-c2cc(C(C)C)c(O)cc2O)c1-c1ccc(CN2CCOCC2)cc1 [Luminespib (AUY-922, NVP-AUY922)] | 16.9% and 29.2% | 25.6 | 32.3 | 26 | 1.2 | 1.31 | 12.3 | 20.7 |
| COc1cccc2c1C(=O)c1c(O)c3c(c(O)c1C2=O)C[C@@](O)(C(=O)CO)C[C@@H]3O[C@H]1C[C@H](N)[C@H](O[C@@H]2CCCCO2)[C@H](C)O1 [Pirarubicin] | 9.97% and 17.9% | 15.8 | 5.07 | 2.51 | 0.15 | 0.13 | 0.2 | 0.51 |
| C[C@@H]1O[C@@H](OC[C@H]2O[C@@H](Oc3c(-c4ccc(O)c(O)c4)oc4cc(O)cc(O)c4c3=O)[C@H](O)[C@@H](O)[C@@H]2O)[C@H](O)[C@H](O)[C@H]1O [Rutin (Rutoside)] | 106% and 105% | 109 | 108 | 106 | 105 | 103 | 105 | 115 |
| CCCC(=O)Nc1ncnc2c1ncn2[C@@H]1O[C@@H]2COP(=O)(O)O[C@H]2[C@H]1OC(=O)CCC [Dibutyryl-cAMP (Bucladesine)] | 91.3% and 90.5% | 92.8 | 87.2 | 97.4 | 83.6 | 94.4 | 104 | 97.7 |
| C[C@H](Oc1ccc(S(C)(=O)=O)cc1C(=O)N1CCN(c2ncc(C(F)(F)F)cc2F)CC1)C(F)(F)F | 105% and 98.9% | 95 | 97.1 | 107 | 97.3 | 105 | 101 | 104 |
| COc1cccc(Nc2c(C(N)=O)cnc3c(C)cc(S(=O)(=O)c4cccc(C(=O)N(C)C)c4)cc23)c1 | 109% and 106% | 108 | 93.5 | 101 | 108 | 103 | 111 | 98.2 |
| CCCCC1C(=O)N(c2ccccc2)N(c2ccccc2)C1=O [Phenylbutazone (Butazolidin, Butatron)] | 98.1% and 102% | 94.9 | 97.2 | 102 | 98 | 99.9 | 106 | 107 |
| CC(C)(C)OC(=O)N[C@@H]1CCCC[C@H]1N [(1R,2R)-trans-N-Boc-1,2-cyclohexanediamine] | 104% and 108% | 98.6 | 101 | 104 | 101 | 105 | 114 | 104 |
| CCC[C@H](NC(=O)/C(C#N)=C/c1cccc(Br)n1)c1ccccc1 [Degrasyn (WP1130)] | 11.2% and 17.4% | 9.59 | 2.97 | 1.3 | 0.32 | 0.25 | 0.67 | 0.8 |
| COc1cc(O)c2c(c1)C(=O)c1cc(C)cc(O)c1C2=O [Rheochrysidin (Physcione)] | 96.9% and 101% | 95.5 | 98.4 | 111 | 102 | 103 | 92.5 | 102 |
| COc1ccc2[nH]c([S@@+]([O-])Cc3ncc(C)c(OC)c3C)nc2c1 [NEXIUM (esomeprazole magnesium)] | 101% and 97.4% | 104 | 97 | 107 | 92 | 98.6 | 90.5 | 94.8 |
| S=c1[nH]cnc2nc[nH]c12 [Mercaptopurine (6-MP)] | 58.5% and 51.3% | 34.1 | 82.1 | 85.9 | 74.4 | 63.6 | 83.2 | 90 |
| NC(=O)[C@H](CCCN=C(N)CCl)NC(=O)c1ccccc1 [Cl-amidine] | 101% and 98% | 95.7 | 101 | 97.2 | 98.4 | 99 | 111 | 102 |
| CCCNC(C)C(=O)Nc1c(C)csc1C(=O)OC (centres undefined) [Articaine HCl] | 107% and 117% | 114 | 107 | 106 | 106 | 107 | 116 | 99.9 |
| OC[C@H]1O[C@@](CO)(O[C@H]2O[C@H](CO)[C@@H](O)[C@H](O)[C@H]2O)[C@@H](O[C@H]2O[C@H](CO)[C@@H](O)[C@H](O)[C@H]2O)[C@@H]1O [D-(+)-Melezitose] | 100% | 97.6 | 105 | 115 | 98.5 | 107 | 95.1 | 95.5 |
